HSD17B inhib – qHTS Assay for Inhibitors of HSD17B4, hydroxysteroid (17-beta) dehydrogenase 4; hit rate 7.6% among 75,000; Potency, µM (highest dose often 57.1 µM), usual class: inhibitors; recombinant HSD17B10, NADH fluorescence kinetic; 3-hydroxyacyl-CoA dehydrogenase type-2 (Homo sapiens), Q99714;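 further: the protocol describes HADH2 (HSD17B10) and not the HSD17B4 of the title; nearly all actives have a fitted effect of over 70% in size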
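Activity followed as NADH fluorescence increase (ex 360, em 450 nm) every 30 seconds for 4 min, using final 90 uM beta-hydroxybutyryl CoA and 1 mM NAD+. Recombinant His-tagged enzyme, 20 nM, pH 9.0 Tris buffer, 15 min compound preincubation.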
4-MU autofl – qHTS Assay for Spectroscopic Profiling in 4-MU Spectral Region. AID 589, 2007. hit rate 11% among 59,000. max dye-equivalent concentration, M. compound autofluorescence, 340/450 nm, 4-MU equivalents; hits give high values; in the data active means max dye-equivalent concentration above about 10 nM; inconclusive means mostly about 1.1 nM to 9.6 nM
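Compounds in 100 mM Tris, pH 8.0, sat 15 min at room temperature before fluorescence was read at 340 nm excitation/450 nm emission; a per-plate six-point 4-MU standard curve converted signals to dye-equivalent concentration at each compound concentration.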
HADH2 inhib – qHTS Assay for Inhibitors of HADH2 (Hydroxyacyl-Coenzyme A Dehydrogenase, Type II); 3-hydroxyacyl-CoA dehydrogenase type-2 (Homo sapiens), Q99714; recombinant HADH2, NADH fluorescence, beta-hydroxybutyryl-CoA; Potency, µM (titrated, usually from 57.1 µM), actives largely listed as inhibitors; hit rate 3.4% among 73,000; AID 886, 2007; further: nearly all actives have a fitted effect of over 60% in size
Target sequence (Q99714 whole entry, looked up, one chain of several): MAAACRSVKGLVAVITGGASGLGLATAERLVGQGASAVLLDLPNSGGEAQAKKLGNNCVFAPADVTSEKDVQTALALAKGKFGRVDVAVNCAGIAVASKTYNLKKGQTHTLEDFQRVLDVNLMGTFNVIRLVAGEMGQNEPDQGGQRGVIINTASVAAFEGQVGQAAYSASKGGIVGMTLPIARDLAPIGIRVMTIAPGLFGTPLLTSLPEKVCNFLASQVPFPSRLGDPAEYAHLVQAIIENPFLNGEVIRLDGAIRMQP
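NADH fluorescence (ex 360/em 450 nm) read every 30 s for 4 min; activity taken as last-minus-first time point difference. Enzyme 20 nM, NAD+ 1 mM, beta-hydroxybutyryl-CoA 90 uM, pH 9.0 Tris buffer.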
CRE Fsk mod – Cell signaling CRE-BLA (Fsk stim). CHO CRE-bla reporter (cAMP response element driving beta-lactamase), forskolin EC10, beta-lactamase ratio. Potency, µM (titrated, usually from 38.2 µM), most hits filed as activators. hit rate 2.5% among 71,000. AID 662, 2007; active means well fitted activation curve with a large enough effect in the signal ratio, with a control signal flat, not every such curve was filed as active; inconclusive means small, poorly fitted or top-dose-only effect, or effect the other way, or a change in a side signal; the % refers to the signal ratio
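Beta-lactamase reporter under a cAMP responsive element in CHO cells; compounds tested in titration series against EC10 NKH 477, 3 h at 37 °C. Read-out: CCF4 FRET ratio 460nm/530nm (excitation 405nm) giving %Activity, fitted to AC50.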
AID923 – qHTS Assay for Allosteric/Competitive Inhibitors of Caspase-1: Spectroscopic Profiling in AFC Spectral Region. compound fluorescence, AFC spectral region (405/520 nm). Potency, µM (series often up to 57.5 µM), actives largely listed as activators. hit rate 1.1% among 75,000. AID 923, 2007
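Compound autofluorescence profiled at 405 nm ex/520 nm em during kinetic caspase 1 run (50 nM enzyme, 5 uM Ac-WEHD-AFC, HEPES pH 7.5, 10 mM DTT). Titration up to 57 uM; baseline from regression intercept, normalized to AFC standard curve.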
A350 autofl – qHTS Assay for Spectroscopic Profiling in A350 Spectral Region. Compound autofluorescence, 340/450 nm, Alexa 350 dye-equivalents; hits give high values. max dye-equivalent concentration, M. hit rate 11% among 59,000; in the data active means max dye-equivalent concentration above about 10 nM; inconclusive means mostly about 1.1 nM to 9.6 nM
A number is an active result; – = inactive; ? = inconclusive; · = no result given; [ ] = dose if it differs, or a comment. A selection: hits, their analogues and other compounds. The true share with any hit is near 14%. Unless noted, the call rests on the fitted dose curve; in most records, active means well fitted curve in the direction sought with a large enough effect; inconclusive means small, poorly fitted or top-dose-only effect, or another doubt; inactive means no such curve, though single readings can be large; an effect the other way counts as inactive or inconclusive.

SMILES | HSD17B inhib | 4-MU autofl | HADH2 inhib | CRE Fsk mod | AID923 | A350 autofl
Cc1ccccc1N1CCN(c2ncnc3c2cnn3Cc2ccc(Cl)cc2)CC1 | 20µM | – | – | – | – | –
Cc1nnc2n(CCc3ccccc3)c(=O)c3c4c(sc3n12)CCCC4 | – | – | – | – | – | ?
CCCCOc1cc(C[C@@H]2CNC(=O)N2)ccc1OC | – | – | – | 0.4µM | – | –
COCc1cc(C)nc2sc(C(=O)N3CCCC3)c(N)c12 | – | – | – | – | – | –
CC1(C)Cc2c(sc3ncn4nnnc4c23)CO1 | · | – | · | · | · | –
Nc1nc(N2CCOCC2)nc(N(c2ccccc2)c2ccccc2)n1 | – | · | – | – | – | ·
Cc1ccc(/C=c2\sc3nc(-c4ccccc4Br)nn3c2=O)o1 | – | – | – | – | – | ?
O=S(=O)(c1ccccc1)c1nc(-c2cccs2)oc1NCC1CCCO1 (stereo not drawn) | – | – | – | – | – | ?
CCOC(=O)C1=C(CSc2n[nH]c(N)n2)NC(=O)NC1C (stereo not drawn) | – | 1.7e-08M | – | – | – | 2.2e-08M
Cn1c(=O)c2[nH]cnc2n(-c2ccccc2)c1=O | – | 2.6e-08M | – | ? | – | 2.9e-08M
CCOC(=O)Nc1cccc2ccccc12 | – | – | – | – | – | –
CN1CCN(c2ncnc3c2[nH]c2ccc(F)cc23)CC1 | · | 6.2e-08M | · | · | · | 7e-08M
O=C1CCCC(O)=C1C(C#Cc1ccccc1)C1=C(O)CCCC1=O | ? | – | 13µM | – | – | –
CC(=O)c1c(C)[nH]c(C(=O)OCC(=O)Nc2cc(C(F)(F)F)ccc2N2CCOCC2)c1C | – | – | – | ? | – | –
COC(=O)[C@@]1(Cc2ccc(OC)cc2)[C@H]2c3cc(C(=O)N(C)C)n(Cc4ccc(C)o4)c3C[C@H]2CN1C(=O)c1ccccc1 | ? | · | – | – | – | ·
CC(C)C(NC(=O)C(Cc1ccc(O)cc1)NC(=O)C(NC(=O)C(F)(F)F)C(C)C)C(=O)O (stereo not drawn) | – | · | · | · | – | ·
COc1ccccc1-c1nccc(N2CCN(C)CC2)n1 | – | – | – | – | – | –
S=c1nc(-c2ccccc2)n(CCCN2CCOCC2)c2c1CCCC2 | – | – | – | – | – | –
COc1ccc(-n2ncc3c(=O)n(CC(=O)OCc4ccccc4)cnc32)cc1 | 4µM | – | – | – | – | –
Nc1ncnc2oc(-c3ccco3)c(-c3ccco3)c12 | 32µM | · | 5µM | – | – | ·
CCSc1nnc(NC(=O)CCc2ccccc2)s1 | – | · | – | – | – | ·
CCCn1c(C)nc2c(NC(C)CN(C)C)nc(C)nc21 (stereo not drawn) | – | · | – | – | – | ·
CCCn1c(-c2ccc(F)cc2)nc2c(NC(C)CN(C)C)nc(C)nc21 (stereo not drawn) | 32µM | · | – | – | – | ·
Cc1nc2sc3c(c2c2nc(-c4ccco4)nn12)CC(C)(C)OC3 | – | – | – | 3.2µM | – | –
O=C(Nc1c(C(=O)O)[nH]c2ccccc12)NC1CCCCC1 | 32µM | 3.3e-08M | 32µM | – | – | ?
SMILES | HSD17B inhib | 4-MU autofl | HADH2 inhib | CRE Fsk mod | AID923 | A350 autofl
COCc1cc(C)nc2sc(C(=O)OC)c(N)c12 | – | 1.2e-08M | – | ? | – | 1.5e-08M
CCCOc1ccc(C(=O)N2CCCC2C(=O)O)cc1 (stereo not drawn) | – | 1e-08M | – | – | – | 1.1e-08M
N#C/C(=C\c1c[nH]c2ccccc12)C(=O)c1ccc(O)c(O)c1 | 13µM | – | ? | – | – | –
COc1ccc(-c2nc(C#N)c(NCC3CCCO3)o2)cc1 (stereo not drawn) | 25µM | ? | 32µM | – | – | 1.2e-08M
Cc1ccc(C)c(NC(=O)c2ccccc2O)c1 | ? | 1.7e-08M | – | – | – | ?
Cn1c(=O)c2c(O)cc(=O)n(-c3ccccc3)c2n(C)c1=O | – | – | – | – | – | –
N#Cc1nc(-c2cccs2)oc1NCC1CCCO1 (stereo not drawn) | 32µM | 2.8e-06M | 5µM | – | – | 3.6e-06M
OCC1OC(n2cnc3c(NCc4ccco4)ncnc32)C(O)C1O (stereo not drawn) | – | · | · | · | – | ·
CC(C)(C)OC(=O)N[C@@H](Cc1ccccc1)c1nnc(SCC(=O)O)o1 | – | – | – | – | – | ?
